Test results as given in PubChem BioAssay AID1159580 (chemical genetic matrix, 2015).
Several values for one entry are separate records, joined by “and”; a condition that tells them apart may be missing. Identical values can stand only once. The whole screen tested about 5,500 compounds, of which about 2,000 (36%) were called active. Another 18% or so got no clear call; they are omitted. No stated cut-off is given here; in the data, active means normalized growth mostly below about 0.91 (no sharp cut-off); inconclusive means no clear call, values can overlap the other calls; inactive means mostly above about 0.92. This is one part of the list.

Experiment: chemical genetic growth profiling, strain panel (AID 1159580);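 further: tested at 20 µM; growth read once vehicle control cultures reached saturation at 30 °C; 1 = growth at the plate median or of vehicle wells; lower values mean less growth of the strain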
Conditions: S. cerevisiae deletion strains, growth OD

Measured: normalized growth

Oc1ccc(Cl)cc1
inactive: locus YAL013W, strain DEP1, active compounds read low 0.992 | locus YAL021C, strain ccr4, active compounds read low 1.01 | locus YAL026C, strain drs2, active compounds read low 1.03 | locus YAL030W, strain snc1, active compounds read low 1.01 | locus YBL061C, strain skt5, active compounds read low 1.01 | locus YBR009C, strain hhf1, active compounds read low 1.01 | locus YBR021W, strain FUR4, active compounds read low 0.971 | locus YBR023C, strain chs3, active compounds read low 1.01 | locus YBR171W, strain sec66, active compounds read low 1.02 | locus YBR229C, strain ROT2, active compounds read low 0.986 | locus YBR231C, strain swc5, active compounds read low 1 | locus YBR279W, strain paf1, active compounds read low 1.01 | locus YCL011C, strain gbp2, active compounds read low 1.01 | locus YCL016C, strain dcc1, active compounds read low 1.02 | locus YCL029C, strain bik1, active compounds read low 0.976 | locus YCL061C, strain MRC1, active compounds read low 1.02 | locus YCL069W, strain vba3, active compounds read low 1.01 | locus YCR088W, strain abp1, active compounds read low 1.01 | locus YDL005C, strain med2, active compounds read low 1.01 | locus YDL035C, strain GPR1, active compounds read low 0.987 | locus YDL040C, strain nat1, active compounds read low 1.01 | locus YDL074C, strain BRE1, active compounds read low 1.01 | locus YDL101C, strain DUN1, active compounds read low 0.985 | locus YDL134C, strain PPH21, active compounds read low 0.975 | locus YDL185W, strain tfp1, active compounds read low 0.98 | locus YDL192W, strain arf1, active compounds read low 0.977 | locus YDR001C, strain nth1, active compounds read low 1.01 | locus YDR069C, strain doa4, active compounds read low 0.992 | locus YDR101C, strain arx1, active compounds read low 0.973 | locus YDR137W, strain rgp1, active compounds read low 1.04 | locus YDR159W, strain sac3, active compounds read low 0.981 | locus YDR162C, strain NBP2, active compounds read low 0.995 | locus YDR195W, strain ref2 1.02 | locus YDR297W, strain sur2, active compounds read low 1.01 | locus YDR318W, strain mcm21, active compounds read low 0.977 | locus YDR334W, strain swr1, active compounds read low 1.01 | locus YDR335W, strain msn5, active compounds read low 1 | locus YDR388W, active compounds read low 0.962 | locus YDR392W, strain spt3, active compounds read low 0.956 | locus YDR502C, strain sam2, active compounds read low 0.979 | locus YEL003W, strain gim4, active compounds read low 1.01 | locus YEL037C, strain rad23, active compounds read low 1.01 | locus YEL061C, strain CIN8 (second series), active compounds read low 1.01 | locus YEL061C, strain CIN8, active compounds read low 0.993 | locus YER015W, strain faa2, active compounds read low 1.01 | locus YER016W, strain bim1, active compounds read low 0.997 | locus YER110C, active compounds read low 0.973 | locus YER111C, strain swi4, active compounds read low 1.01 | locus YER155C, strain BEM2 (second series), active compounds read low 1.02 | locus YER155C, strain BEM2, active compounds read low 0.987 | locus YER167W, strain BCK2, active compounds read low 0.984 | locus YFR010W, strain ubp6, active compounds read low 1 | locus YGL078C, strain dbp3, active compounds read low 0.978 | locus YGL086W, strain mad1, active compounds read low 1 | locus YGL167C, strain pmr1, active compounds read low 1 | locus YGL173C, strain kem1, active compounds read low 1 | locus YGL227W, strain vid30, active compounds read low 1.01 | locus YGL240W, strain doc1, active compounds read low 1 | locus YGL248W, strain PDE1, active compounds read low 0.991 | locus YGL253W, strain hxk2, active compounds read low 1.02 | locus YGR135W, strain pre9, active compounds read low 0.978 | locus YGR229C, strain SMI1, active compounds read low 0.996 | locus YGR252W, strain gcn5, active compounds read low 1.05 | locus YHR013C, strain ard1, active compounds read low 1.03 | locus YHR027C, strain rpn1, active compounds read low 1.01 | locus YHR030C, strain SLT2, active compounds read low 0.99 and 0.965 | locus YHR079C, strain IRE1 (second series), active compounds read low 0.966 | locus YHR079C, strain IRE1, active compounds read low 0.966 | locus YHR094C, strain hxt1, active compounds read low 0.974 | locus YHR129C, strain ARP1, active compounds read low 0.998 | locus YHR142W, strain chs7, active compounds read low 1.02 | locus YHR200W, strain rpn10, active compounds read low 0.98 | locus YIL066C, strain RNR3, active compounds read low 0.992 | locus YIL073C, strain SPO22, active compounds read low 0.942 | locus YIL125W, strain kgd1, active compounds read low 0.975 | locus YIR030C, strain dcg1, active compounds read low 0.98 | locus YJL092W, strain hpr5, active compounds read low 1.02 | locus YJL095W, strain BCK1 (second series), active compounds read low 1.01 | locus YJL095W, strain BCK1, active compounds read low 1.01 and 0.962 | locus YJL115W, strain asf1, active compounds read low 1.02 | locus YJL129C, strain trk1, active compounds read low 0.99 | locus YJL134W, strain LCB3, active compounds read low 0.991 | locus YJL154C, strain vps35, active compounds read low 1.01 | locus YJL164C, strain tpk1, active compounds read low 1 | locus YJL166W, strain qcr8, active compounds read low 1.02 | locus YJL168C, strain set2, active compounds read low 0.978 | locus YJL187C, strain SWE1 (second series), active compounds read low 0.986 | locus YJL187C, strain SWE1, active compounds read low 1.02 | locus YJR043C, strain POL32, active compounds read low 1 | locus YJR066W, strain TOR1, active compounds read low 0.934
